# Bioassay records (PubChem)
# Hits are enriched below; roughly 19% of the tested compounds scored in any of these assays.
# DT40 TDP1 CPT: DT40-hTDP1 cell growth loss with CPT. chicken DT40 Tdp1-/-;hTDP1 cells + 20 nM CPT, ATP luminescence, 48 h. Potency, µM (titrated, usually from 46.2 µM), for inactives: at the highest dose activity change, negative = growth inhibition, usual class: inhibitors. 12% of 420,000 active. AID 686979; further: potency means the concentration at half of the fitted maximal effect; nearly all actives have a fitted effect of over 55% in size
#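 Chicken DT40 Tdp1-/- cells complemented with human TDP1, 400 cells/well, exposed to compounds plus 20 nM camptothecin for at least 48 h at 37 C; viability read as ATP content by CellTiter-Glo luminescence.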
# ELG1 DNA repair: blocks ELG1-dependent DNA repair in HEK293T cells; Potency, µM (highest dose often 46.1 µM), for the others: at the highest dose activity change, negative = inhibition, usual class: inhibitors; HEK293T ELG1-luciferase reporter, luminescence, 16 h; DNA damage induced by 5-fluorouridine; 2.3% of 330,000 active; further: potency means the concentration at half of the fitted maximal effect; nearly all actives have a fitted effect of over 55% in size
#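 DMSO vehicle served as the neutral condition. Each well held 2,000 cells given 5-fluorouridine plus compound; after 16 hr at 37 °C/5% CO2, ONE-Glo was added and luciferase measured 30 min later.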
# HT1080 IDH1KD tx: kills HT-1080 cells with IDH1 knockdown; HT-1080 IDH1 knockdown viability, ATP luminescence, 48 h; Potency, µM (titrated, usually from 46.1 µM), for inactives: at the highest dose activity, negative = toxicity, usual class: cytotoxic; 2% of 360,000 active; AID 686971;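 further: potency means the concentration at half of the fitted maximal effect; 0% = DMSO wells and -100% = cell-free medium wells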
#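 IDH1KD HT-1080 cells, 750/well, RPMI + 5% FBS; compound pinned after 2 h settling; 48 h, 37 °C; CellTiter-Glo luminescence; % activity normalised to DMSO and no-cell wells; curves fitted, classed by r2 and efficacy.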
# TDP1 cell noCPT: qHTS for Inhibitors of human tyrosyl-DNA phosphodiesterase 1 (TDP1): qHTS in cells in absence of CPT; DT40 Tdp1-/- hTDP1 cells, no CPT, ATP luminescence, 48 h; Potency, µM (top dose mostly 46.2 µM), inactives show at the top dose activity change, negative = growth inhibition, actives largely listed as inhibitors; 15% of 420,000 active; further: potency means the concentration at half of the fitted maximal effect; nearly all actives have a fitted effect of over 55% in size
#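 DT40 Tdp1-/-;hTDP1 cells, no CPT (DMSO vehicle only), 400 cells/well; compounds pin-transferred; ≥48 hr, 37 °C; CellTiter-Glo 30 min RT dark, luminescence read.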
# HT1080NT lethal: kills 2HG-producing HT-1080-NT fibrosarcoma cells | HT-1080-NT fibrosarcoma viability, CellTiter-Glo ATP luminescence, 48 h | Potency, µM (doses to about 46.1 µM), for inactives: at the highest dose activity, negative = less viability, hits mostly cytotoxic | 1.6% of 360,000 active;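 further: NT is the 2HG producing partner of a matched IDH1 knockdown line; potency means the concentration at half of the fitted maximal effect; 0% = DMSO-treated cells and -100% = media-only wells without cells; nearly all actives have a fitted effect of over 55% in size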
#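 HT-1080-NT; 750 cells/well; 5% FBS RPMI; 48 h compound, 37 degrees C; CellTiter-Glo luminescence; curve fitting and curve-class assignment.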
# IL-1B inflam inh: inflammasome signaling inhibition, IL-1 beta readout; AID 743279; THP-1 LPS/ATP IL-1B secretion, AlphaLISA, 16 h; active compounds read low; 4.7% of 360,000 active; activity change, % at 57.5 µM; in the data active means activity change below about -50%; inconclusive means mostly about -30% to -49%
#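 Secreted IL-1B measured by AlphaLISA bead assay after 16 h compound exposure of THP-1 cells; compounds (final up to 57.5 uM) added 1 h before LPS (250 ng/mL) and ATP (1.25 mM) stimulation; lower signal means less secretion.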
# * marks the source's active call; other numbers are inactive results; i = inactive; ? = inconclusive; . = no result shown; [ ] = another dose, or the depositor's remark. Unless noted, the call rests on the fitted dose curve; in most records, active means well fitted curve in the direction sought with a large enough effect; inconclusive means small, poorly fitted or top-dose-only effect, or another doubt; inactive means no such curve, though single readings can be large; an effect the other way counts as inactive or inconclusive. Unless noted, on the % scale 0 is the no-effect control and ±100 the full control effect.
SMILES,DT40 TDP1 CPT,ELG1 DNA repair,HT1080 IDH1KD tx,TDP1 cell noCPT,HT1080NT lethal,IL-1B inflam inh
COc1ccc(C(CNC(=O)Cc2ccc(-c3ccccc3)cc2)N(C)C)cc1 (stereo not drawn),21µM*,0%,21µM*,18µM*,18µM*,-28
COc1ccc(Cl)cc1NC(=O)CN(C)C(=O)c1cc(-c2ccncc2)nc2ccccc12,23µM*,?,-27%,15µM*,-12%,-25
COc1ccc(-c2noc(CCC(=O)Nc3cccc(C(=O)NC4CC4)c3)n2)cc1OC,?,.,-1%,?,-1%,-53*
CNC(=S)N1N=C(c2ccc(Br)cc2)CC1c1ccc(OC)cc1 (stereo not drawn),?,?,-1%,9.2µM*,7%,-11
COc1cc(OC)c2cc(-c3ccncc3)cnc2c1,24µM*,.,.,27µM*,.,.
Cn1c(=O)c(-c2cccc(F)c2)nc2cncnc21,-4%,.,.,-2%,.,.
COc1cc(C)nc(N(Cc2ccccc2)S(=O)(=O)c2ccc(C)cc2)n1,?,-15%,-19%,18µM*,-13%,?
Cc1ccc(S(=O)(=O)c2nc(NN(C)C)sc2Cl)cc1,-19%,?,-23%,?,-6%,6
CC(C)(C)OC(=O)CNC(=O)c1[nH]cnc1C(=O)NC(c1ccccc1)c1ccccc1,23µM*,-12%,-5%,?,-15%,?
CCN1C(=O)/C(=C2/Sc3ccc(OC)cc3N2C)SC1=Nc1cccc(O)c1,5.8µM*,-9%,-23%[9.24 µM],16µM*,-24%,-3
CCOC(=O)C(Cc1ccccc1)NC(=O)CCc1nnc2ccc(N3CCCC3)nn12 (stereo not drawn),?,22%,5%,-22%,-2%,-6
O=C(NCc1cccc(C(F)(F)F)c1)c1ccc2c(c1)OCO2,20%,5%,-7%,0%,4%,3
CN(C)S(=O)(=O)c1cccc(NC(=S)N/N=C/C(c2ccccc2)c2ccccc2)c1,?,13%,14%,13µM*,-3%,1
CN(CC(=O)Nc1ccccc1Br)C(=O)CNC(=O)c1ccco1,-3%,10%,9%,0%,0%,17
CC(C)[C@H]1COC(NC2=N[C@@H](C(C)C)CO2)=N1,7%,10%,3%,-26%,3%,0
Cc1nn(C2CCS(=O)(=O)C2)c(Cl)c1/C=C/C(=O)OCC(=O)c1cc(C)n(-c2ccc(F)cc2)c1C (stereo not drawn),21µM*,13µM*,?,16µM*,-18%,-18
O=C(COC(=O)c1cccc(S(=O)(=O)N2CCCC2)c1)Nc1ccc(Cl)cc1,-4%,.,1%,-5%,0%,-8
COc1cc(-c2cc3n(C)c(C)c(CCC(=O)O)c(=O)n3n2)cc(OC)c1OC,12%,.,.,1%,.,.
COc1ccc(Cl)cc1N(C)c1nc(N2CCN(S(=O)(=O)c3ccc(C)cc3)CC2)c2ccccc2n1,8.9µM*,.,19%,6.3µM*,-15%,.
O=S(=O)(c1cccc(C(F)(F)F)c1)N1CCC(Oc2ccc(-n3cnnn3)cc2)CC1,5.8µM*,.,.,4.6µM*,.,.
CC(C)C[C@@H]1COc2cccc(N3CCC[C@H]3CO)c2S(=O)(=O)N1,-13%,.,1%,-11%,15%,12
COc1cc(NC(=O)CSc2ccc(-c3sc(-c4ccccc4)nc3C)nn2)cc(OC)c1,-87%,.,.,16µM*,.,.
O=C1c2cc(Cl)ccc2OC2(CCNCC2)C12CC(c1ccc(Cl)cc1)=NO2 (stereo not drawn),18µM*,14%,-10%,18µM*,-8%,?
CC(=O)c1cccc(NC(c2ccc(F)cc2)c2nnc(-c3ccccc3)o2)c1 (stereo not drawn),?,.,.,18µM*,.,.
COc1ccc(-c2nc3cnccn3c2Nc2ccc(C)cc2)cc1,15µM*,-1%,3%,15µM*,-7%,89
SMILES,DT40 TDP1 CPT,ELG1 DNA repair,HT1080 IDH1KD tx,TDP1 cell noCPT,HT1080NT lethal,IL-1B inflam inh
CC1=NOC2(C1)N(C)c1ccccc1C2(C)C (stereo not drawn),-5%,-10%,-1%,-2%,3%,0
Cc1nnc(SCC(=O)Nc2ccc(N3CCN(S(C)(=O)=O)CC3)cc2)o1,-22%,-5%,-2%,-15%,-4%,-11
Cc1ccc(CN2C(=O)CCC2C(=O)NCCN2CCN(c3cccc(Cl)c3)CC2)cc1 (stereo not drawn),?,-22%,-15%,15µM*,-2%,?
COc1ccc(C2CC(c3ccc(Br)cc3)=NN2C(=O)CN2CCCC2)cc1 (stereo not drawn),?,?,?,12µM*,?,-62*
CCc1ccc(NC(=O)CSc2ccc(-c3sc(-c4ccccc4)nc3C)nn2)cc1,?,.,.,12µM*,.,.
CC(C)(C)C1CCc2onc(C(=O)Nc3sc4c(c3C(N)=O)CCCC4)c2C1 (stereo not drawn),19%,.,.,-27%,.,.
CC(=O)Nc1cccc(C(=O)OC(C)C(=O)NCc2ccc3c(c2)OCO3)c1 (stereo not drawn),-3%,12%,-15%,-1%,1%,22
